About 79,000 compounds went through this panel and 15% of them were active in at least one assay; those are over-represented in the sample as a whole. A number with no mark means an inactive call. Calls of active or inactive are those of the source. Cut-off read from the data, not from the text of the source: active = growth inhibition above about 70%; inactive = the rest.
Legend:
[1] = NCI Yeast Anticancer Drug Screen. Data for the rad50 strain (AID 155);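 note: 0% = growth of vehicle-only cultures of the same strain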; settings: S. cerevisiae rad50 strain growth inhibition, hits give high values
How it was run: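 Genetically altered yeast (DNA repair pathway); compound treatment; growth inhibition vs vehicle ctrl.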

[2] = NCI Yeast Anticancer Drug Screen. Data for the mec2-1 strain (AID 157); settings: S. cerevisiae mec2-1 strain, hits give high values
How it was run: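 Test agents were screened against the mec2-1 yeast strain, with defined DNA repair or cell cycle alteration. Growth was scored as inhibition against vehicle-only controls.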

[3] = NCI Yeast Anticancer Drug Screen. Data for the sgs1 mgt1 strain (AID 161);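 note: 0% = growth of cultures given vehicle only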; settings: S. cerevisiae sgs1 mgt1 strain, hits give high values
How it was run: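 Genetically altered yeast, compound exposure, growth inhibition relative to vehicle.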

[4] = NCI Yeast Anticancer Drug Screen. Data for the cln2 rad14 strain (AID 165);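 note: 0% = growth equal to vehicle treated cultures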; settings: S. cerevisiae cln2 rad14 strain, hits give high values
How it was run: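 Growth of compound-exposed yeast (cln2 rad14 genotype) measured and expressed as inhibition relative to vehicle.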

[5] = NCI Yeast Anticancer Drug Screen. Data for the bub3 strain (AID 167); settings: S. cerevisiae bub3 mutant strain, hits give high values
How it was run: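 Yeast carrying a defined mutation is treated with each compound, and growth is compared with that of vehicle-exposed cells to give inhibition.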

[6] = NCI Yeast Anticancer Drug Screen. Data for the mlh1 rad18 strain (AID 175); settings: S. cerevisiae mlh1 rad18 strain growth inhibition, hits give high values
How it was run: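 In this whole-cell yeast screen, a strain with altered DNA damage repair is challenged with compound, and its growth is measured against matched vehicle-treated controls.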

[7] = at 5.0 µM (retest, dose inferred, filed as 0.5)
[8] = at 50.0 µM (retest, dose inferred, filed as 5.0)

SMILES	growth inhibition [1, 7]	growth inhibition [1, 8]	growth inhibition ([1]; at 50.0 µM)	growth inhibition [2, 7]	growth inhibition [2, 8]	growth inhibition ([2]; at 50.0 µM)	growth inhibition [3, 7]	growth inhibition [3, 8]	growth inhibition ([3]; at 50.0 µM)	growth inhibition [4, 7]	growth inhibition [4, 8]	growth inhibition ([4]; at 50.0 µM)	growth inhibition [5, 7]	growth inhibition [5, 8]	growth inhibition ([5]; at 50.0 µM)	growth inhibition [6, 7]	growth inhibition [6, 8]	growth inhibition ([6]; at 50.0 µM)
Nc1nc(-c2ccccc2)c(-c2ccccc2)c(-c2nc(N)nc(-c3ccccc3)c2-c2ccccc2)n1	7%	-3%	-4%	6%	16%	-6%	-1%	0%	-16.9%	21%	12%	2.45%	-1%	-9%	-17.1%	-12%	-16%	7.8%
N=C(/C(=C/c1ccccc1)c1ccccc1)c1ccccc1	5%	78% (active)	97.6% (active)	8%	76% (active)	98.8% (active)	6%	98% (active)	98.5% (active)	-4%	97% (active)	97.8% (active)	25%	98% (active)	98.7% (active)	5%	98% (active)	97.9% (active)
O=C(CSC1=NNC2(C(=O)N1)c1ccccc1-c1ccccc12)NC(=S)Nc1ccccc1	-3%	95% (active)	96.2% (active)	-15%	90% (active)	97% (active)	-7%	96% (active)	98% (active)	-8%	86% (active)	96.4% (active)	-16%	94% (active)	97.5% (active)	-24%	95% (active)	97% (active)
O=C1C=C(Br)C(=O)C(Br)=C1	25%	99% (active)	93.8% (active)	21%	99% (active)	99.6% (active)	13%	98% (active)	99.3% (active)	28%	86% (active)	25.7%	31%	99% (active)	94.2% (active)	40%	99% (active)	97.5% (active)
O=C1C(c2ccccc2)=S=C2C=CC=CN12	2%	67%	85.2% (active)	-1%	41%	41.1%	2%	79% (active)	16.8%	-1%	17%	-0.75%	-4%	72% (active)	41.5%	19%	95% (active)	79.3% (active)
[NH-]c1ccccc1[S-].[NH-]c1ccccc1[S-].[Zn]	0%	99% (active)	99.3% (active)	11%	100% (active)	99.6% (active)	18%	100% (active)	102% (active)	7%	98% (active)	96.3% (active)	14%	99% (active)	99.4% (active)	19%	99% (active)	99.2% (active)
CC(=O)Nc1ccc(C(=O)n2[nH]c(C)c(/C=C3\C(=O)C=Cc4ccccc43)c2=O)cc1	27%	100% (active)	99.2% (active)	19%	100% (active)	99.5% (active)	15%	99% (active)	99.4% (active)	-10%	99% (active)	98.7% (active)	24%	100% (active)	99.2% (active)	42%	99% (active)	99% (active)
CC(C)OC(=O)c1ccc(NCC2=CC(=O)C=CC2=O)cc1Cl	53%	99% (active)	90.7% (active)	44%	100% (active)	92.5% (active)	55%	100% (active)	91.2% (active)	61%	100% (active)	91.2% (active)	55%	100% (active)	88.9% (active)	46%	99% (active)	91.7% (active)
CC12CCCC1C1CC=C3CC(OC=O)CCC3(C)C1CC2 (configuration not stated)	1%	4%	13.4%	10%	3%	1.5%	0%	25%	40.9%	-37%	-5%	38.8%	-8%	44%	-13.4%	-1%	-2%	-12.3%
NCCSC1(O)C(=O)c2ccccc2-c2ccccc21 (configuration not stated)	6%	98% (active)	98.8% (active)	84% (active)	99% (active)	98.2% (active)	32%	99% (active)	99.1% (active)	-14%	99% (active)	96.2% (active)	79% (active)	99% (active)	97.8% (active)	57%	99% (active)	98.8% (active)
OCc1cccc2c1Oc1ccccc1S2	2%	55%	52.4%	4%	63%	-25.4%	1%	66%	-10.3%	-5%	17%	-59.5%	11%	73% (active)	-37.5%	4%	71% (active)	2.9%
CCN(CC)CCOc1ccc(/C=C/c2ccccc2)cc1	2%	99% (active)	73% (active)	0%	99% (active)	77.7% (active)	5%	98% (active)	93.7% (active)	-5%	99% (active)	56.7%	6%	99% (active)	93.4% (active)	3%	99% (active)	78% (active)
O=C1C=CC(=O)N1c1cccc(F)c1	96% (active)	99% (active)	99.7% (active)	97% (active)	100% (active)	99.8% (active)	93% (active)	99% (active)	99.7% (active)	82% (active)	99% (active)	98.8% (active)	98% (active)	100% (active)	99.6% (active)	88% (active)	100% (active)	99.4% (active)
Cc1cc(I)cc(I)c1O	8%	55%	75.5% (active)	2%	34%	80.7% (active)	7%	33%	55.3%	4%	4%	-7.85%	1%	33%	67.3%	10%	62%	86.3% (active)
O=C(O)c1cc2cc3ccccc3cc2cc1O	-1%	32%	73.3% (active)	2%	34%	57.2%	3%	36%	81% (active)	-1%	14%	55.2%	0%	22%	51.2%	-1%	27%	64.7%
O=Nc1cc(-c2ccccc2)c2ccccc2c1O	14%	86% (active)	-2.65%	14%	96% (active)	31.9%	6%	93% (active)	-10.4%	15%	97% (active)	97.5% (active)	22%	95% (active)	97.4% (active)	23%	96% (active)	2.45%
O=C1CC(c2ccccc2)C(=O)N2C(=O)CC(c3ccccc3)C(=O)N12 (configuration not stated)	1%	28%	42.2%	2%	3%	7.6%	-5%	8%	1.35%	-5%	-9%	-27.1%	0%	28%	71.5% (active)	2%	-7%	45.8%
CCOC(=O)C(=O)Nc1ccc(Cl)cc1Cl	-12%	-1%	-1.5%	-12%	-5%	-10.3%	-1%	-2%	-2.25%	14%	34%	-1.75%	10%	-10%	10.6%	1%	7%	19.1%
C1=NCCN=Cc2ccccc2NCCNc2ccccc21	3%	2%	55.2%	6%	-20%	58.6%	4%	41%	74.8% (active)	15%	23%	53.5%	6%	6%	43.5%	-3%	-2%	69%
